In the library only some 2.9% were active in any assay of this set; here they are far more common.
HIF-2a block: blocks HIF-2a reporter activity; inhibition, % at 18.8 µM; actives 0.72% (n = 360,000); 786-0 RCC cells HIF-2a reporter, luciferase luminescence, overnight;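 active = inhibition of the luminescence signal of 40% or more relative to plate controls, in a single-dose primary screen at 18.75 µM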
Peg3 prom inh: Peg3 promoter activity inhibition; HeLa PEG-Prom luciferase reporter, luminescence, overnight; inhibition, % at 20 µM; actives 1.7% (n = 360,000); AID 588405;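 active = inhibition of at least 50% at 20 µM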
KKLEB tox: reduces viability of KKLEB cystic fibrosis airway cells; KKLEB CF airway cells viability, ATPlite luminescence, overnight; active compounds read low; cells stimulated with P. aeruginosa culture filtrate; activity change (cytotoxicity), % at 5 µM; actives 0.36% (n = 360,000); AID 602141;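 active = corrected activity change at or below -50% at 5 µM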
CF NFkB inh: blocks PAF-induced NF-kB reporter in cystic fibrosis cells | KKLEB NF-kB-GFP reporter, GFP fluorescence overnight | inhibition, % at 5 µM | actives 0.86% (n = 360,000) | AID 588850;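 active = at least 50% inhibition at 5 µM, scaled per plate between neutral and stimulator controls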;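 also: PAF is a Pseudomonas aeruginosa culture filtrate used as stimulus; plate controls were PAF-stimulated DMSO wells for no effect and unstimulated DMSO wells for full effect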
EBV LMP1 NFkB: inhibitors of Epstein-Barr LMP1-induced NF-kappaB reporter; actives 0.69% (n = 350,000); inhibition, % at 12.5 µM; AID 504558; LMP1-induced NF-kappaB luciferase reporter cells, luminescence; in the data active = inhibition above about 41%;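 also: 0% = neutral control wells and 100% = reference inhibitor control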
Shn3 3UTR inh: reduces Shn3 3'UTR luciferase signal in osteoblasts | AID 588674 | actives 0.52% (n = 360,000) | Clone20 osteoblast Shn3 3'UTR firefly luciferase, 24 h | inhibition, % at 12.5 µM;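 active = mean inhibition of at least 75% with every replicate also reaching 75%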;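 also: 0% = median of neutral control wells and 100% = pilot-screen positive control compound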
Mdm2-MdmX confirm: Mdm2/MdmX (human) interaction inhibition, confirmed; shares compounds with HIF-2a block; SaOS-2 split-luciferase Mdm2/MdmX complementation, luminescence; inhibition, % at 8 µM; actives 99% (n = 740);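 active = mean inhibition of the luminescence signal across two replicates at or above 26 percent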
Target sequence (O15151 whole entry, looked up): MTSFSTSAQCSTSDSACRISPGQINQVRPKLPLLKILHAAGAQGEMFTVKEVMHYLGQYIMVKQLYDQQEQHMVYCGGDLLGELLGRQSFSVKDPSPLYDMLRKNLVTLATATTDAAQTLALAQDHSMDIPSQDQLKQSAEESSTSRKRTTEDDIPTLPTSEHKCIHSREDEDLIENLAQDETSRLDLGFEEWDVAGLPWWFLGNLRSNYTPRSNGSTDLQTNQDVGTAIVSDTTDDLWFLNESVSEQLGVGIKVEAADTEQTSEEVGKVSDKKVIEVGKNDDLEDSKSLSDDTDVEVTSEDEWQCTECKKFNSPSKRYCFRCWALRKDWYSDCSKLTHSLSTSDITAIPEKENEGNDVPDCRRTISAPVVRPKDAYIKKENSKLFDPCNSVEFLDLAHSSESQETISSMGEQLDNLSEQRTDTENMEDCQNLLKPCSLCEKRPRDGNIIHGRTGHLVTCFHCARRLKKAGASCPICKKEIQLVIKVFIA
Target sequence (Q00987 whole entry, looked up): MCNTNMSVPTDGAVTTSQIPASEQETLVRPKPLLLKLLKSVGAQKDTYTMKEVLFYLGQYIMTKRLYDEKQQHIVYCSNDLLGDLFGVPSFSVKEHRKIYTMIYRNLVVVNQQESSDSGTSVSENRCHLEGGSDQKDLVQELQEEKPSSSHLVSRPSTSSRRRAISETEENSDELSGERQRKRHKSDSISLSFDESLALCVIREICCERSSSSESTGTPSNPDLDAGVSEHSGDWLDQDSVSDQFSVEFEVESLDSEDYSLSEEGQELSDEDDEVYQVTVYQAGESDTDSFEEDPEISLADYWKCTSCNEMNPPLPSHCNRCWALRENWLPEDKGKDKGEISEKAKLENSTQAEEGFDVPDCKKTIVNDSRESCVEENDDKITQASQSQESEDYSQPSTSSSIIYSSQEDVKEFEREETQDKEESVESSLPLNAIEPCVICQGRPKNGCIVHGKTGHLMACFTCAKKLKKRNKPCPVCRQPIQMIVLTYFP
HIF-2a inh conf: HIF-2a inhibition, single concentration confirmation. shares compounds with HIF-2a block. 786-0 RCC cells, HIF-2a luciferase reporter luminescence, overnight. inhibition, % at 18.8 µM. actives 56% (n = 1,800);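 active = mean inhibition across four replicates of at least 40 percent at the single tested concentration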
HIF-1a cs: inhibits HIF-1a reporter, a counter-screen for HIF-2a inhibitors. shares compounds with HIF-2a block. MiaPaCa-2 HIF-1a luciferase reporter, desferoxamine, overnight. inhibition, % at 18.8 µM. actives 72% (n = 1,800). AID 651589;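 active = mean inhibition of the reporter signal across four replicates at the single tested dose of 50% or more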
Active calls of the source: *; ? = inconclusive; . = no result shown.

SMILES	HIF-2a block	Peg3 prom inh	KKLEB tox	CF NFkB inh	EBV LMP1 NFkB	Shn3 3UTR inh	HIF-2a inh conf	HIF-1a cs	others
Cc1ccc2ccc(C(Nc3ccccc3)c3ccc(C(C)C)cc3)c(O)c2n1 (stereo unspecified)	-11.8	.	.	.	.	.	.	.
COc1ccc2oc(=O)c(C(=O)Nc3ccccc3O)cc2c1	-222.9	-197.4	-8.6	-29.1	0.7	-19.7	.	.
COC(=O)C12OCC34C(CC5C(C)=C(O)C(=O)CC5(C)C3C(O)C1O)OC(=O)C(OC(=O)C=C(C)C)C24 (stereo unspecified)	67.8*	100.0*	-42.9	93.5*	85.3*	99.1*	59.9*	105.4*
COC(=O)c1cc(=O)n(Cc2ccc(F)cc2)c(=NCc2ccc(F)cc2)s1	5.4	13.9	2.5	11.6	7.7	-3.4	.	.
CCOC(=O)c1c(NC(=O)/C=C/C(=O)O)sc(C)c1-c1ccc(C(C)(C)C)cc1	-20.6	28.8	-85.8*	65.7*	-30.8	57.5	.	.	Mdm2-MdmX confirm=103.2*
Cc1ccc(/C=C2\SC(=S)N(CCCC(=O)Nc3ccc(O)cc3)C2=O)cc1	79.7*	-41.0	0.7	0.9	38.7	16.6	.	.	Mdm2-MdmX confirm=56.8*
COCc1cccc(N2C(=O)CC(C3C=C(C)C4C(=O)N(c5cccc(COC)c5)C(=O)C4C3)C2=O)c1 (stereo unspecified)	5.2	8.0	21.1	-9.2	-3.8	24.2	.	.
CCC(=O)Nc1cc(ON=C(C)C)cc([N+](=O)[O-])c1	17.4	15.3	-7.4	8.7	-8.9	-4.1	.	.
COc1ccccc1Nc1nnc(SCc2nnc(-c3cc(OC)c(OC)c(OC)c3)o2)s1	1.7	30.1	-0.2	-2.7	4.4	-3.9	.	.
CCc1nn(CC(=O)NCCN2CCOCC2)c(=O)c2cc3c(OC)cccc3n12	0.2	-8.4	-10.9	-6.7	-0.8	15.3	.	.
CCOC(=O)C(C)(C)N(Cc1cccc(C)c1)S(=O)(=O)c1ccc(Cl)c([N+](=O)[O-])c1	64.2*	87.9*	6.2	-6.9	5.1	10.7	26.8	100.2*
CN(C)CC(C(=O)c1ccccc1)c1ccccc1 (stereo unspecified)	86.3*	113.8*	-51.0*	62.6*	77.5*	94.6*	25.2	96.5*	Mdm2-MdmX confirm=103.5*
Cc1nc2ccccc2n1-c1nc(-c2ccco2)cc(C(F)(F)F)n1	45.9*	71.9*	-81.9*	93.9*	-89.6	-0.9	32.0	80.1*
COc1ccccc1-n1cnnc1SCC(=O)N1CCOCC1	8.7	7.5	-5.1	4.9	1.4	21.9	.	.
c1ccc(OCCNc2ccn3nc(-c4cccs4)cc3n2)cc1	-318.2	-192.8	-4.4	-7.0	.	-36.2	.	.
O=c1[nH]c(C2CCN(S(=O)(=O)c3ccc4c(c3)OCCO4)CC2)nc2c1nnn2Cc1cccc(F)c1	28.2	22.0	6.0	8.6	-11.2	3.2	.	.
Cc1ccc(OCCn2cc(C(=S)N3CCCC3)c3ccccc32)cc1C	-27.0	21.6	-2.4	-17.0	?	24.6	.	.	Mdm2-MdmX confirm=99.7*
CCOC(=O)c1cccc(NC(=O)Nc2ccc(OCC)cc2)c1	61.6*	-135.6	1.0	-13.5	-1.9	2.5	61.2*	-17.1
COc1ccc(/C=C2\SC(=O)N(CCNC(=O)Cn3[nH]c(=O)c4ccccc4c3=O)C2=O)cc1	44.6*	12.1	-10.8	9.7	3.7	22.9	77.2*	11.6
CC(C)(C)c1ccc(S(=O)(=O)N2CC(=O)Nc3ccccc32)cc1	11.3	21.6	5.0	14.3	5.2	6.4	.	.
COc1ccc(OC)c(S(=O)(=O)ON2C(=O)c3ccccc3C2=O)c1	56.9*	54.1*	0.4	-9.9	0.3	56.5	59.6*	23.0
CC(C)C(NC(=O)c1ccccc1)C(=O)OCc1cc([N+](=O)[O-])cc2c1OCOC2 (stereo unspecified)	-9.3	-4.5	-0.1	-2.9	6.0	11.3	.	.
Nc1ccc(C23CC4CC(CC(CO)(C4)C2)C3)cc1	-2.1	-35.6	-3.0	-7.2	-8.0	-4.5	.	.
Cc1cnc(C(=O)NCC(=O)Nc2ccccc2Br)cn1	-46.7	-32.1	6.6	-28.8	6.8	-26.2	.	.
CC(=O)Nc1ccc(NC(=O)C(C)OC(=O)CNS(=O)(=O)c2cccc(Cl)c2)cc1 (stereo unspecified)	6.3	8.5	3.4	-5.4	1.8	-5.5	.	.
SMILES	HIF-2a block	Peg3 prom inh	KKLEB tox	CF NFkB inh	EBV LMP1 NFkB	Shn3 3UTR inh	HIF-2a inh conf	HIF-1a cs	others
O=[N+]([O-])c1ccc(-c2ccc(/C=N/Nc3nc(N4CCCC4)nc(N4CCCC4)n3)o2)cc1	11.1	30.6	-62.0*	-9.1	-111.1	33.0	.	.	Mdm2-MdmX confirm=90.8*
O=C(CCl)Nc1cc(SCC(O)CO)cc([N+](=O)[O-])c1 (stereo unspecified)	86.0*	105.7*	-93.3*	95.8*	25.4	63.5	87.7*	106.9*
O=C(CCc1ccc(S(=O)(=O)N2CCOCC2)cc1)N/N=C/c1ccc(O)c(O)c1O	23.4	3.5	-2.5	12.2	-6.0	-20.8	.	.
N#CCOc1ccccc1CNC[C@H]1O[C@@H](n2cnc(C(N)=O)n2)[C@H](O)[C@@H]1O	9.5	2.3	19.7	-24.0	-8.3	11.2	.	.
Cc1ccc(N(C(=O)c2ccco2)C2C=CS(=O)(=O)C2)cc1 (stereo unspecified)	14.0	12.4	3.4	6.7	-9.5	-0.4	.	.
COc1ccc(-c2cc3nc(-c4ccccc4)cc(N4CCCC(O)C4)n3n2)cc1 (stereo unspecified)	42.7*	46.2	2.9	-6.5	61.5*	4.9	-10.9	90.3*
COc1ccc(/C=C/C(=O)Oc2ccc(C)c(C)c2)cc1OC	-14.0	-30.0	9.4	-5.6	11.3	9.3	.	.
Cc1ccc(NC(=O)c2cc(N3C(=O)C=CC3=O)ccc2N2CCOCC2)cc1	68.5*	108.0*	0.6	12.4	1.1	42.0	68.5*	18.5
CC(=O)NC(c1ccc(F)c(F)c1)c1nc(-c2cnn(C)c2)cs1 (stereo unspecified)	7.6	2.5	-1.9	-27.5	.	-12.7	.	.
CNC[C@H](Cc1ccccc1)NC[C@@H](Cc1cccc2ccccc12)NCCc1ccc(C)cc1	22.4	96.6*	-50.2*	43.4	-8.2	5.9	.	.	Mdm2-MdmX confirm=100.7*
COC(=O)COc1ccc(/C=N/NC(=O)CN(c2ccccc2OC)S(=O)(=O)c2ccccc2)cc1	57.0*	18.4	-0.1	20.0	-3.4	-14.9	74.5*	57.4*
COc1ccc(C(NC(=O)c2c(F)c(F)c(F)c(F)c2F)c2ccccc2)cc1 (stereo unspecified)	83.1*	93.1*	-11.9	-14.5	4.5	41.0	56.9*	100.2*

Source: PubChem BioAssay (several laboratories)
